Results: publication PMC4336329 (PLoS ONE, 2015)
In all, about 310,000 compounds went through this assay and about 2,200 (0.71%) showed an effect of 50% or more. Effects have a minus sign here. For the sample, strong results were picked, then their nearest neighbours and some compounds at random.

Target: human ether-à-go-go-related gene (hERG) potassium channel (human, UniProt Q12809)
Test: primary screen, population patch clamp on CHO cells stably expressing hERG; higher = less effect of the substance

Sequence of human ether-à-go-go-related gene (hERG) potassium channel (Q12809 whole entry, looked up): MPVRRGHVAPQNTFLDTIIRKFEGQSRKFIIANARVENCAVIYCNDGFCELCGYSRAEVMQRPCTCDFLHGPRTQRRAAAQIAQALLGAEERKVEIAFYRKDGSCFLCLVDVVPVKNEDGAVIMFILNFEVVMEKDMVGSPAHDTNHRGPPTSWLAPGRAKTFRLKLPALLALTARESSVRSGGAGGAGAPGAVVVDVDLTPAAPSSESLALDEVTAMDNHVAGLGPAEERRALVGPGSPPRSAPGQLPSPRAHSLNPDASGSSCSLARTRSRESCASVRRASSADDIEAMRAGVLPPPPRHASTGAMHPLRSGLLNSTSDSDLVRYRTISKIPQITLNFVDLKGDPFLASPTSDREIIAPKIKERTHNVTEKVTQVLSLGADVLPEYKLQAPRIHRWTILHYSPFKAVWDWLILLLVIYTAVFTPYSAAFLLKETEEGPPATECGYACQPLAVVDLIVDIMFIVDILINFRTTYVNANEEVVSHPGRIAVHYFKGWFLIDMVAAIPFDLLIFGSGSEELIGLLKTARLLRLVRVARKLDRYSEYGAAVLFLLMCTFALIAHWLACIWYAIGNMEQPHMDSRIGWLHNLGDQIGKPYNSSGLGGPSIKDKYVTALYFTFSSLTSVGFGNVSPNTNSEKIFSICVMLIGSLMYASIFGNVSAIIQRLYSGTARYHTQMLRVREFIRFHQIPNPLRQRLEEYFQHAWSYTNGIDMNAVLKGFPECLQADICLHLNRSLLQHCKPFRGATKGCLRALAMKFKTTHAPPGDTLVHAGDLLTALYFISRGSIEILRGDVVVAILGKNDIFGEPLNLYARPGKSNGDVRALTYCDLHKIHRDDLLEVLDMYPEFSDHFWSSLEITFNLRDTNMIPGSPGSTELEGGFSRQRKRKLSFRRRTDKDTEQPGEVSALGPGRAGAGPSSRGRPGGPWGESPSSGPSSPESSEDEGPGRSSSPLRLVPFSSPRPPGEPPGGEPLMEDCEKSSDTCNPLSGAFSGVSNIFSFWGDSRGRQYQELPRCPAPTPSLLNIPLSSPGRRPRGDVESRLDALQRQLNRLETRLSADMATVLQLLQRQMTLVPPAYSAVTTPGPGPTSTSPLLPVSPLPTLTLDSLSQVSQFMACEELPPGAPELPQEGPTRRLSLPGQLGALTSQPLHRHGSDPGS

Row | SMILES | hERG current change (%, negative = inhibition) at 1uM [%]
1 | CC(C)Cn1c(SCC(=O)N(C)C2CCS(=O)(=O)C2)nc2cc(Cl)ccc2c1=O (stereo not drawn) | 4.62
2 | CC(C)OC(=O)/C(=C\c1ccccc1)NC(=O)c1ccccc1 | 9.47
3 | O=c1ccc(-c2nc3cc(Cl)ccc3n2Cc2ccccc2)c[nH]1 | -45
4 | COc1ccc(-c2noc(CCC(=O)NCCCN3CCC(C)CC3)n2)cc1 | 9.03
5 | Cc1csc(NC(=O)CSc2nnc(CCNC(=O)c3ccc(Cl)c(Cl)c3)n2C)n1 | 2.76
6 | CCOC(=O)C1CCN(C(=O)CSC2=NCCS2)CC1 | 8.93
7 | COc1ccc(C(CCN)c2ccc3c(c2)OCO3)cc1 (stereo not drawn) | 13.6
8 | CCC(NC(=O)OCc1ccccc1)C(=O)Oc1ccc2ccc(=O)oc2c1 (stereo not drawn) | 18.8
9 | CC1CN(S(=O)(=O)c2cccc(C(=O)NCC3COc4ccccc4O3)c2)CC(C)O1 (stereo not drawn) | 0.895
10 | Nc1cc(=O)[nH]c(SCC(=O)Nc2ccc(Cl)c(Cl)c2)n1 | 1.55
11 | COC(=O)[C@H]1C[C@H](C(=O)O)[C@@H](C)C1(C)C | 9.34
12 | Cc1ccc(Cn2cnc3ccccc32)cc1 | 13
13 | COCCN(C(=O)COC(=O)c1ccc2[nH]c(C)c(C)c2c1)c1c(N)n(Cc2ccccc2)c(=O)[nH]c1=O | 7.98
14 | COc1ccc2c(c1OC)C(=O)OC2C1c2c(cc3c(c2OC)OCO3)CCN1C.Cl (stereo not drawn) | 9.06
15 | O=C(CCCSc1nc2ccccc2[nH]1)N1CCN(c2ccc([N+](=O)[O-])cc2)CC1 | -86.9
16 | COc1ccc(N=C(C)C2=C(O)COC2=O)cc1 | 4.93
17 | COc1nc2ccccc2c(=O)n1-c1ccc(C)cc1 | 7.4
18 | O=C1N(Cc2cccnc2)C[C@@H]2C[C@@H](c3cccc(OCc4ccccc4)c3)N3CCC[C@@]123 | -17.8
19 | O=C(CCn1c(=O)[nH]c2ccccc2c1=O)NCCCN1CCN(c2cccc(Cl)c2)CC1 | -30
20 | CC(Sc1nc2ccccc2n1C)C(=O)Nc1ccc(N2CCOCC2)cc1 (stereo not drawn) | 6.2
21 | Cc1oc(-c2ccccc2F)nc1CN1CCC(C(=O)NCCC2=CCCCC2)CC1 | -51.1
22 | CCC(=O)c1ccc(OCC(O)CN2CCCCC2)cc1.Cl (stereo not drawn) | 3.96
23 | CN1CCN(NC(=S)NC2CCCCC2)CC1 | 3.73

Row | SMILES | hERG current change (%, negative = inhibition) at 1uM [%]
24 | Cc1cc(Nc2cccc([N+](=O)[O-])c2)c2ccccc2n1 | -36.7
25 | O=C(c1nc2ccccn2c1CN1CCCC(OCc2ccccc2)C1)N1CCCC1 (stereo not drawn) | -25.7
26 | COc1ccc(C(=O)N/C(=C/c2cccs2)C(=O)NCCCn2ccnc2)cc1OC | 0.585
27 | Cc1cccn2c(=O)c3cc(C(=O)NC4CCCC4)n(C)c3nc12 | 9.12
28 | Nc1nc(CN2CCN(c3ccccn3)CC2)nc(Nc2ccc(Cl)cc2)n1 | -56.2
29 | Cc1ccc(SCCC(=O)NCCSCc2ccccc2C)cc1 | 10.1
30 | CCOC(=O)c1cnc2c(OC)cccc2c1Oc1ccccc1 | 11
31 | CCN1CCN(c2nn3c(=O)c4ccccc4nc3c3ccccc23)CC1 | -71.5
32 | O=C(c1ccc(OC2CCN(C/C=C/c3ccc(F)cc3)CC2)cc1)N1CCCC1 | -74.9
33 | CCOC(=O)N/N=C/c1cccnc1 | 5
34 | Cc1coc2cc3oc(=O)c(CCC(=O)N4C[C@H]5C[C@@H](C4)c4cccc(=O)n4C5)c(C)c3cc12 | -16.8
35 | CCOC(=O)N1CCN(C(=O)CSc2ccc3nnc(-c4ccccn4)n3n2)CC1 | 2.22
36 | CCOC(=O)c1ccc(S(=O)(=O)N2CCN(CC(O)COc3cccc(C(C)=O)c3)CC2)cc1.O=C(O)C(=O)O (stereo not drawn) | 10
37 | O=C(c1ccc2c(c1)OCO2)C1CCCN(Cc2ccc3cccc(F)c3n2)C1 (stereo not drawn) | -81.5
38 | CCOc1ccc(C2NC(=O)c3n[nH]c(C)c32)cc1 (stereo not drawn) | 9.09
39 | N#Cc1ccc(CSc2nnc(-c3ccncc3)n2CCc2ccccc2)cc1 | -78.2
40 | O=C(CNCCCO)Nc1cc(C(F)(F)F)cc(NC(=O)CNCCCO)c1Cl | 9.02
41 | Cc1cccc(C(=O)NCCCn2ccnc2)c1C | 4.84
42 | Cc1nc(SCC(=O)NC2CCCC2)[nH]c(=O)c1C | 6.4
43 | Cc1ccc(-n2cccc2/C=C2/C(=N)N3C(=NC2=O)SN=C3S(C)(=O)=O)cc1Cl | 11.1
44 | Cc1oc(-c2ccc(Cl)cc2)nc1CN1CCCC(C(=O)NCc2ccccn2)C1 (stereo not drawn) | -44.2
45 | CC(C)(C)NC(=O)c1ccc2nsnc2c1 | 6.08
